Measurements from ChEMBL document CHEMBL4513146, “CO-ADD screening of Karazin Kharkiv National University (Ukraine) compounds”.
Results with a measured potency or affinity are listed apart.

Experiments:
[1] = system: Klebsiella pneumoniae; conditions: Concentration 32 ug.mL-1;; ASSAY_TEST Inhibition of Bacterial Growth; detection method Absorption (OD600); MEDIA CAMHB; plate type 384well; NBS; CORNING #3640; time 18 hr
[2] = system: Candida albicans; conditions: Concentration 32 ug.mL-1; ASSAY_TEST Inhibition of Fungal Growth; detection method Absorption (OD530)
[3] = system: Cryptococcus neoformans; conditions: Concentration 32 ug.mL-1; ASSAY_TEST Inhibition of Fungal Growth; detection method Resazurin; Absorption (OD600-OD570); plate type 384well; NBS; CORNING #3640

Compound | Inhibition [1] | Inhibition [2] | Inhibition [3]
CCOC(=O)c1ccc(NC(=O)Cn2nc3ccc(S(=O)(=O)C(C)(C)C)nn3c2=O)cc1 | 4.44% | 15.58% | -19.66%
CCc1nnc2c(S(=O)(=O)N(Cc3ccc(F)cc3)c3ccc(Cl)cc3)cccn12 | 7.23% | 3.47% | -6.36%
Cc1cccc(N(Cc2cccc(Cl)c2)S(=O)(=O)c2cccn3c(C)nnc23)c1 | 4.74% | 3% | -4.93%
COc1cc(OC)c(NC(=O)Cn2nc3ccc(Sc4ccc(C)cc4)nn3c2=O)cc1Cl | -1.47% | 29.33% | -7.45%
CC(C)c1nnc2c(SCC(=O)Nc3ccc4c(c3)OCO4)nc3ccccc3n12 | 4.73% | -0.7% | -20.34%
Cc1cccc(CN(c2ccccc2)S(=O)(=O)c2cccn3c(C)nnc23)c1 | 4.77% | -0.3% | -6.4%
CC1CCc2c(sc3ncn4c(=O)n(CC(=O)Nc5ccc6c(c5)CCC6)nc4c23)C1 (stereo not given) | 13.08% | 4.62% | -27.54%
Cc1ccc2c(c1)N(C(=O)Cn1nc3ccc(SC(C)(C)C)nn3c1=O)CCO2 | 14.93% | 9.3% | -18.35%
COc1ccc(Cl)cc1NC(=O)CSc1nc2ccccc2n2cnnc12 | 13.26% | 6.06% | -17.53%
O=C(Cn1nc2c3sc(N4CCCC4)nc3ncn2c1=O)Nc1ccccc1Cl | 7.88% | 4.36% | -9.84%
